Shown are actives, neighbours in structure and some others; about 3.4% of the full set was active somewhere.
NPSR antag: neuropeptide S receptor (human) antagonism, cAMP. AID 1461. Potency, µM (highest dose often 38.3 µM), without a hit: top-dose activity change, negative = inhibition, most hits filed as inhibitors. CHO-NPSR cells, cAMP TR-FRET, antagonist mode. Q6W5P4. hit rate 1% among 220,000; further: potency means the concentration at half of the fitted maximal effect; on the % scale 0 is the no-effect control and ±100 the full control effect; nearly all actives have a fitted effect of over 50% in size
Target sequence (Q6W5P4 whole entry, looked up): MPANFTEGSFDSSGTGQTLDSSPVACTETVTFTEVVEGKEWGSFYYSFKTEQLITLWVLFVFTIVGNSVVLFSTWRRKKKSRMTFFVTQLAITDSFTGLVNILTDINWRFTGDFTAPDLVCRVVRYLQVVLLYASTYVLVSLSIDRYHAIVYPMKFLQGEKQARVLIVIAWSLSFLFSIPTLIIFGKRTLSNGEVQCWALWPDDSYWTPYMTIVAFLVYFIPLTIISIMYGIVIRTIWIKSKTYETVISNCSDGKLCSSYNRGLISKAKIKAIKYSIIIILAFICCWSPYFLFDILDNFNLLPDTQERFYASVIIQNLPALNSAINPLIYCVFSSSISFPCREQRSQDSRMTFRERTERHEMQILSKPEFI
HttQ103 aggreg: mutant huntingtin aggregation inhibition. PC12 HttQ103-GFP aggregates, Acumen cytometry, 40 h. Potency, µM (highest dose often 46.1 µM), for inactives: at the top dose activity change, negative = inhibition, actives largely listed as inhibitors. hit rate 1.1% among 220,000; further: potency means the concentration at half of the fitted maximal effect; on the % scale 0 is the no-effect control and ±100 the full control effect; nearly all actives have a fitted effect of over 60% in size
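Ecdysone-promoter PC12 model expressing HTT exon 1 Q103 fused to GFP, induced by tebufenozide at 100 nM final. Compounds titrated; aggregates sized 1–25 µm scored on a 488 nm laser cytometer.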
IMPase Li cell: IMPase inhibition in cells with lithium potentiation | AID 1457 | CHO-M1 cells, IP1 TR-FRET (IP-One), carbachol + lithium | hit rate 0.35% among 210,000 | Potency, µM (series often up to 59.4 µM), without a hit: top-dose activity, negative = IMPase inhibition, actives largely listed as inhibitors;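 further: IP1 builds up when IMPase is blocked and the TR-FRET signal falls; potency means the concentration at half of the fitted maximal effect; plate controls were basal vehicle for no effect and high inhibitor control for full effect; nearly all actives have a fitted effect of over 50% in size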
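IP1 accumulation measured by competitive TR-FRET in lysed CHO-M1 cells after 30 min compound exposure at 37C, with a small lithium addition to potentiate weak responses. Hill-equation AC50 from ratio and donor-channel data.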
PNC assembly inh: inhibitors of perinucleolar compartment assembly | PC3M PTB-GFP, PNC prevalence imaging, 16 h; stronger effect = lower value | AID 2417 | hit rate 3.1% among 140,000 | activity change (PNC), negative = inhibition, % at 10 µM;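 active means readout at or below -70, meaning at least 70% loss of cells showing the perinucleolar compartment, a nuclear body marking cancer cells; inconclusive means readout between -30 and a set limit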;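 further: plate controls were DMSO wells for no effect and camptothecin positive control wells for full effect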
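Compounds are pinned in duplicate onto adhered PC3M cells stably expressing GFP-tagged PTB and incubated 16 h at 37 C. Cells are then fixed, nuclei stained with Hoechst, and PNC-positive cells counted.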
IMPase cell inh: IMPase inhibition in cells; inhibition (IP1 accumulation), % at 46.1 µM; P97697; CHO-M1 cells, IP1 accumulation, HTRF TR-FRET ratio; 120,000 tested, under 10 active; active means well fitted curve in the direction sought with a large enough effect in the signal ratio, not every such curve was filed as active; inconclusive means small, poorly fitted or top-dose-only effect, or a change in a side signal; inactive means no such curve, though single readings can be large or run the other way; the % refers to the signal ratio;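 further: cells stimulated with carbachol in lithium chloride buffer; plate controls were DMSO basal wells for no effect and reference inhibitor wells for full effect; higher means more IMPase inhibition seen as more IP1 and lower FRET ratio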
Target sequence (P97697 whole entry, looked up): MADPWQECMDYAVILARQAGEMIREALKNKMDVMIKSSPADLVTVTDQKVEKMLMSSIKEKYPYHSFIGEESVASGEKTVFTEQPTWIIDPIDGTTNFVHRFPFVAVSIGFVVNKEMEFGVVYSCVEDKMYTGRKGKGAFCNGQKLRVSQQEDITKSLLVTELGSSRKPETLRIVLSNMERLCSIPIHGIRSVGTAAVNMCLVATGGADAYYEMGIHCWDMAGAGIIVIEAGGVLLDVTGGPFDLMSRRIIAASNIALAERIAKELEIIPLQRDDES
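Measured: the HTRF emission ratio (665/620 nm) plus the 620 nm donor channel, each fitted to the Hill equation to give AC50. Cells were CHO-M1 given compounds up to 46 uM and a 30 min carbachol stimulation at 37C.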
HTT cytoprotect: cytoprotection in Huntington HTT-Q103 PC12 cell model. PC12 HTT-Q103 induced, cytoprotection, ATP luminescence, 40 h. Potency, µM (titrated, usually from 56.4 µM), without a hit: cytoprotection (ATP increase), usual class: activators. hit rate 0.14% among 230,000; further: potency means the concentration at half of the fitted maximal effect; % of control where 0% means no effect; nearly all actives have a fitted effect of over 45% in size
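Cells were plated at 1500 per well in phenol red-free DMEM with 5% equine and 5% calf serum. Tebufenozide (100 nM final) and compounds were added, then ATPlite reagent, and luminescence was read.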
* hit, by the source's call; u = inconclusive; x = no result given; ! = repeats disagree; [ ] = remark or other dose. Unless noted, the call rests on the fitted dose curve; in most records, active means well fitted curve in the direction sought with a large enough effect; inconclusive means small, poorly fitted or top-dose-only effect, or another doubt; inactive means no such curve, though single readings can be large; an effect the other way counts as inactive or inconclusive.

SMILES	NPSR antag	HttQ103 aggreg	IMPase Li cell	PNC assembly inh	IMPase cell inh	HTT cytoprotect
COc1ccc2c(c1)oc(=O)c1ccccc12	-15%	1%	x	x	x	-7%
COc1ccc(CCNC(=O)CSc2nncn2N)cc1OC	-2%[46.1 µM]	13%	17%[38.3 µM]	-82*	3	-1%[1.9 µM]
Cc1c(-c2ccn[nH]2)cc(NC(=O)c2ccc(Cl)cc2)c(=O)n1N	-5%	-5%	-2%	x	x	20%[10 µM]
COCC(=O)O[C@]1(CCN(C)CCCc2nc3ccccc3[nH]2)CCc2cc(F)ccc2[C@@H]1C(C)C	10µM*	7.9µM*!	11%	x	-4	-99%
O=S(=O)(Nc1ncccn1)c1ccc(NS(=O)(=O)c2cc(Cl)ccc2Cl)cc1	3%	-17%	6%	x	x	-33%
COc1ccc(/C=N/N2CCOCC2)cc1COc1ccc(Cl)cc1	-10%	19%	4%	-111*	x	16%[10 µM]
CC(C)C(=O)NC(c1ccco1)c1ccc2cccnc2c1O (stereo not drawn)	-20%[46.1 µM]	4µM*	6%[38.3 µM]	-25	6	-102%
CCn1ccc2cc(OC)ccc2c1=S	4%[46.1 µM]	19%	11µM*	17	u	2%
COC(=O)c1cc(C(=O)OC)cc(N2C(=O)CC(NNC(=O)c3ccccc3Cl)C2=O)c1 (stereo not drawn)	9%	12%	-6%	-99*	x	2%[10 µM]
CCC(NC(=O)Nn1cnnc1)(C(F)(F)F)C(F)(F)F	-10%[46.1 µM]	-1%	4%	-100*	17	9%[10 µM]
O=C(O)CCCNc1c(C(=O)Nc2ccc(Cl)cc2)cc([N+](=O)[O-])cc1[N+](=O)[O-]	-6%	-12%	1%	x	x	-7%
Cc1ccc2[nH]c3c(=O)n(N)c(C)nc3c2c1	15%	23%	14%	x	x	-12%[10 µM]
CCC(=O)Nc1ccc(-c2ccc(NC(=O)CC)c(OC)c2)cc1OC	-11%	u	-3%	x	x	-17%
S=c1[nH]nc(-c2cc3c(s2)-c2ccccc2CC3)o1	10µM*	1%	u	u	u	18%[10 µM]
COc1ccc(-c2cnc(N)nc2-c2ccc(OC)cc2O)cc1	-24%[46.1 µM]	11µM*	0%[38.3 µM]	6	6	u
COc1ccc(NS(=O)(=O)c2ccc(NC(=S)NC(=O)/C=C/c3ccccc3)cc2)nn1	7.9µM*	-11%	5%	-9	-2	4%[10 µM]
Cc1noc(C)c1S(=O)(=O)Nc1ccc(C(=O)N2CCN(c3cccc(Cl)c3)CC2)cc1	-18%[46.1 µM]	u	37%[38.3 µM]	17	7	1%
CCOC(=O)CC1C(=O)NCCN1C(=S)Nc1ccccc1 (stereo not drawn)	15%	9%	-2%	-91*	x	x
COc1ccccc1OCCSc1nc(N)cc(N)n1	9%[46.1 µM]	-15%	6%	-100*	-2	-3%[10 µM]
CNc1ncnc2c1ncn2[C@@H]1O[C@H](CO)[C@H](O)[C@H]1O	17%[46.1 µM]	x	-4%	x	x	x
O=S(=O)(NCc1ccco1)c1cccc2cccnc12	12%[46.1 µM]	5%	5%	-100*	-4	17%[10 µM]
c1nc(N2CCC3(CC2)OCCO3)c2[nH]cnc2n1	12%	17%	-2%	-113*	x	x
COc1ccc2nc(/C=N/NC(=O)[C@@H]3CCCN3C(=O)OC(C)(C)C)ccc2c1	7%	4%[9.22 µM]	x	x	x	-2%[10 µM]
CC(Oc1ccc(-c2ccccc2)c(F)c1)c1ccn(S(=O)(=O)c2ccc(F)cc2)n1 (stereo not drawn)	0%[46.1 µM]	u	9%	-100*	6	6%[10 µM]
CC[N+](C)(CC)CCOC(=O)C1c2ccccc2Oc2ccccc21	x	-1%	10%	x	14[20.6 µM]	-64%
SMILES	NPSR antag	HttQ103 aggreg	IMPase Li cell	PNC assembly inh	IMPase cell inh	HTT cytoprotect
COc1ccc(NC(=O)CSc2nc(-c3cccc(C)c3)[nH]c2-c2ccccc2)cc1OC	x	x	x	x	11	x
Cc1c(Nc2cc(N3CCOCC3)c3nonc3c2[N+](=O)[O-])c(=O)n(-c2ccccc2)n1C	3%	17%	4%	x	x	x
Cn1c(C(=O)NCCc2c[nH]c3ccccc23)cc2sccc21	-7%[46.1 µM]	-9%	10%[38.3 µM]	-81*	3	-8%
COC(=O)c1c(-c2ccc(F)cc2)noc1N	-2%[46.1 µM]	1%	13%[38.3 µM]	-89*	4	-9%[10 µM]
COc1cccc(/C=N/Nc2nc3ccccc3[nH]2)c1O	-5%	u	x	x	x	-87%[10 µM]
N#CC1=C(c2ccccc2)/C(=C/c2ccccc2)OC1=O	2.5µM*	u	43%[38.3 µM]	-27	16	-54%
Cc1ccc(SCC2(O)CCN(S(=O)(=O)c3ccc(Cl)cc3)CC2)cc1	-9%[46.1 µM]	u	13%	-100*	-9	u
Cc1ccc(C2(C)NC(=O)N(CC(=O)NCc3cccs3)C2=O)cc1 (stereo not drawn)	26%	5%	-9%	-108*	x	8%[10 µM]
CC(C)(N)C(=O)N[C@@H]1C(=O)N2[C@@H]1SC(C)(C)[C@H]2C(=O)O	x	x	-4%	x	x	-1%[10 µM]
COc1ccc(C(=O)/C(=C\c2ccco2)N2C=CC=CC2=C(C#N)C#N)cc1	-26%[46.1 µM]	6.3µM*	26%[38.3 µM]	-26	16	u
Cc1c[nH]c(=O)n(CCCN2CCN(c3ccccc3OCC(F)(F)F)CC2)c1=O	x	x	16%	x	6	8%
Fc1ccc2[nH]c3c(N4CCN(C5CCCCC5)CC4)ncnc3c2c1	u	-21%	x	u	7	-12%
Cc1cccc(NC(=S)N=Nc2c(O)[nH]c3ccccc23)c1	-33%	4µM*	-2%	u	x	x
C=CCn1c(NCCO)nc2c1c(=O)n(C)c(=O)n2C	7%[46.1 µM]	25µM*	-17%[38.3 µM]	10	-6	-6%[10 µM]
Cc1cnc(CNc2ncncc2-c2ccccc2C)cn1	x	x	1%	x	x	7%
Cc1ccc(CN2CCN(CC(=O)N/N=C/c3ccc(C)o3)CC2)cc1	2%	-16%[9.22 µM]	x	x	x	-14%[10 µM]
CCN(c1ccccc1)S(=O)(=O)c1ccc(Cl)c(C(=O)NCC2CCCO2)c1 (stereo not drawn)	-1%	1%	4%	x	x	-2%
COc1ccc(CCNC(=O)CC(c2ccccc2)c2cccc(C)c2O)cc1OC (stereo not drawn)	1µM*	-3%	7%	x	x	4%
COCC(=O)N1CCC2(CCCN(c3ccccn3)C2)CC1	x	x	-6%	x	x	u
CSc1cccc(NC(=S)N(CCCN2CCCC2)Cc2cccn2Cc2ccc(Cl)cc2)c1	5µM*	u	21%	x	x	-36%
COc1ccc(CC(N)C(=O)NC2C(CO)OC(n3cnc4c(N(C)C)ncnc43)C2O)cc1 (stereo not drawn)	x	13µM*	7%	x	x	-94%

Screening data: PubChem BioAssay, National Center for Advancing Translational Sciences (NCATS)
